Test results: the supplement of paper PMC10849652
About 7,900 targets were measured; listed, in parts, are those with a hit and a random draw of the rest. About 0.6% of all pairs of compound and target were hits.

Experiments:
Assay in all cases: log2 fold change, soluble protein after heating vs DMSO (PISA); higher = thermal stabilisation; K562 cells, 10 uM, 30 min; active = over 0.2 and 3.5 SD of the protein, either way, in both replicates (recomputed)
[1] = compound: NC(=O)Nc1cc(-c2cccc(F)c2)sc1C(=O)N[C@H]1CCCNC1
Outline: (§1)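 K562 cells at 2×10^6 cells/mL were exposed to 10 μM compound for 30 min, then aliquots were heated for 3 min across 48°C-58°C, pooled, and extracted in PBS containing 0.5% NP-40 at 4°C. The supernatant after 21,000xg for 90 min was taken as soluble protein and measured by TMTpro 16plex LC-MS/MS with channel sums equalised. Thermal stability is reported relative to control samples, with values from duplicates. Fold changes are given on a log2 scale.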

[2] = compound: NC(=O)c1cnc(N[C@@H]2CCCC[C@@H]2N)nc1Nc1cccc(-n2nccn2)c1
Outline: as §1

[3] = compound: NC1(c2ccc(-c3nc4ccn5c(=O)[nH]nc5c4cc3-c3ccccc3)cc2)CCC1
Outline: as §1

[4] = compound: NCC(=O)Nc1ccc(-n2nc(C(F)(F)F)cc2-c2ccc3c(ccc4ccccc43)c2)cc1
Outline: as §1

entinostat = compound: Nc1ccccc1NC(=O)c1ccc(CNC(=O)OCc2cccnc2)cc1 [entinostat]
Outline: as §1

vorinostat = compound: O=C(CCCCCCC(=O)Nc1ccccc1)NO [vorinostat]
Outline: as §1

citarinostat = compound: O=C(CCCCCCNC(=O)c1cnc(N(c2ccccc2)c2ccccc2Cl)nc1)NO [citarinostat]
Outline: as §1

silmitasertib = compound: O=C(O)c1ccc2c(c1)nc(Nc1cccc(Cl)c1)c1ccncc12 [silmitasertib]
Outline: as §1

[5] = compound: O=C1NC(=O)C(c2cnc3ccccn23)=C1c1cn2c3c(cc(F)cc13)CN(C(=O)N1CCCCC1)CC2
Outline: as §1

[6] = compound: c1cc(OCCN2CCCCC2)cc(-c2n[nH]c3ccc(-c4nnc[nH]4)cc23)c1
Outline: as §1

Measured: log2 fold change

XRCC6 (UniProt P12956)
inactive: [1] -0.064 | [2] -0.143 | [3] -0.139 | [4] -0.08 | entinostat 0.098 | vorinostat 0.134 | citarinostat 0.107 | silmitasertib 0.026 | [5] -0.119 | [6] -0.049

WDR7 (UniProt Q9Y4E6)
inactive: [1] -0.227 | [2] -0.017 | [3] 0.104 | [4] -0.019 | entinostat 0.008 | vorinostat 0.036 | citarinostat -0.125 | silmitasertib 0.032 | [5] 0.119 | [6] -0.088

VAMP7 (UniProt P51809)
UniProt P51809, sequence (P51809 whole entry, looked up): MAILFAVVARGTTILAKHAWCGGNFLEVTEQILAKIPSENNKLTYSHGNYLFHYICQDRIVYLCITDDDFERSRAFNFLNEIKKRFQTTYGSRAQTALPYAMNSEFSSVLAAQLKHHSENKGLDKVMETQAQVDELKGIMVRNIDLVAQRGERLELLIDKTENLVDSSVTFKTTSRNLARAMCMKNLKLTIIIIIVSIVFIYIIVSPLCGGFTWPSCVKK
inactive: [1] -0.029 | [2] 0.001 | [3] -0.176 | [4] -0.069 | entinostat 0.009 | vorinostat 0.025 | citarinostat 0.086 | silmitasertib 0.027 | [5] -0.058 | [6] 0.026

TMEM9 (UniProt Q9P0T7)
inactive: [1] -0.008 | [2] 0.047 | [3] -0.113 | [4] 0.063 | entinostat -0.026 | vorinostat -0.053 | citarinostat 0.1 | silmitasertib -0.044 | [5] -0.031 | [6] 0.065

USP34 (UniProt Q70CQ2)
inactive: [1] 0.012 | [2] -0.08 | [3] -0.131 | [4] -0.02 | entinostat 0.024 | vorinostat 0.118 | citarinostat 0.123 | silmitasertib 0.045 | [5] -0.008 | [6] -0.074

TMEM70 (UniProt Q9BUB7)
inactive: [1] -0.058 | [2] -0.125 | [3] -0.162 | [4] -0.137 | entinostat 0.005 | vorinostat 0.031 | citarinostat 0.047 | silmitasertib 0.019 | [5] -0.045 | [6] -0.003

UTP14A (UniProt Q9BVJ6)
UniProt Q9BVJ6, sequence (Q9BVJ6 whole entry, looked up): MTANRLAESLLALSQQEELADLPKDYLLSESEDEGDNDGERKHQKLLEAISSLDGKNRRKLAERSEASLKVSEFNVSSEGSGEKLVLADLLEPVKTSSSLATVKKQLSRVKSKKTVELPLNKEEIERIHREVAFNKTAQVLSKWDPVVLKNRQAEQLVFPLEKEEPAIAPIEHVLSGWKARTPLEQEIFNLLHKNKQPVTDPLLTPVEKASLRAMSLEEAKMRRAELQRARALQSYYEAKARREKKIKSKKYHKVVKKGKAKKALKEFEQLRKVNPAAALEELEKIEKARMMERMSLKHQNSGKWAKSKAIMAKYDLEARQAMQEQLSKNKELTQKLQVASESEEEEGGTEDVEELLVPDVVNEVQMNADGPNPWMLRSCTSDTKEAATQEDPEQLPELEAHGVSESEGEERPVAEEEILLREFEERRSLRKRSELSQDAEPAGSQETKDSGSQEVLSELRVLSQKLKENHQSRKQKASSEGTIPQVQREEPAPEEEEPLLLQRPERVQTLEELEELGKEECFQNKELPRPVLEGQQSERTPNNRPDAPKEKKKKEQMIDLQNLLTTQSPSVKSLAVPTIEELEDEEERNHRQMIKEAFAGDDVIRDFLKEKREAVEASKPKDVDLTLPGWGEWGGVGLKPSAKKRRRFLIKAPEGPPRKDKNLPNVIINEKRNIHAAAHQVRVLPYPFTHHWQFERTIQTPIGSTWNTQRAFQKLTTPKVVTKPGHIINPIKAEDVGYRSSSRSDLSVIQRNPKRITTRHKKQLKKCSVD
inactive: [1] 0.079 | [2] 0.048 | [3] 0.083 | [4] 0.076 | entinostat 0.012 | vorinostat 0 | citarinostat -0.04 | silmitasertib 0.128 | [5] 0.082 | [6] -0.092

VPS16 (UniProt Q9H269)
inactive: [1] 0.041 | [2] -0.156 | [3] -0.211 | [4] 0.007 | entinostat 0.084 | vorinostat 0.16 | citarinostat 0.189 | silmitasertib 0.009 | [5] 0.122 | [6] 0

TPR (UniProt P12270)
inactive: [1] 0.09 | [2] -0.039 | [3] 0.06 | [4] -0.032 | entinostat -0.019 | vorinostat -0.084 | citarinostat 0.008 | [5] 0.085 | [6] 0.005
active: silmitasertib 0.3

TRIM28 (UniProt Q13263)
UniProt Q13263, sequence (Q13263 whole entry, looked up): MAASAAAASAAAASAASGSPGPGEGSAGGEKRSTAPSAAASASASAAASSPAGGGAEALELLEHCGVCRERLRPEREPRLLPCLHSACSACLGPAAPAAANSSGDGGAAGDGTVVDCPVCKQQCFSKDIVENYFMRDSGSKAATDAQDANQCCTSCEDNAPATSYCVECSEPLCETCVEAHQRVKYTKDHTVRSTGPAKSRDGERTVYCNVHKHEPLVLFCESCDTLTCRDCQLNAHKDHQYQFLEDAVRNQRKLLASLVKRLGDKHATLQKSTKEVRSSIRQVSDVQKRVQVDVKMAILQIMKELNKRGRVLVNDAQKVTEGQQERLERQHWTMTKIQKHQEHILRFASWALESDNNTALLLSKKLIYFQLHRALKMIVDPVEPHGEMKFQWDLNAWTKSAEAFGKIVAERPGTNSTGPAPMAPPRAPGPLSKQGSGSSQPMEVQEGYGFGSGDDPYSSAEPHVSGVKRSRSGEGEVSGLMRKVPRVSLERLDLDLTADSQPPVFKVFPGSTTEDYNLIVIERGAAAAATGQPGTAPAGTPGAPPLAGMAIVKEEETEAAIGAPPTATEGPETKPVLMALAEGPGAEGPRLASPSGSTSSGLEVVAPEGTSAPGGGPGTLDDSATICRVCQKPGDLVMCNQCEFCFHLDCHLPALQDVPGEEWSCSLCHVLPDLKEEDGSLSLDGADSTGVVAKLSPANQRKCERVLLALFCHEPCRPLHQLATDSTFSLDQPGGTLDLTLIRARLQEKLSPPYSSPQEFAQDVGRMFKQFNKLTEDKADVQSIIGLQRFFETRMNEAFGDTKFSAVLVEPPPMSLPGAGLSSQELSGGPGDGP
inactive: [1] -0.006 | [2] -0.008 | [3] -0.038 | [4] -0.007 | entinostat 0.038 | vorinostat 0.032 | citarinostat 0.036 | silmitasertib 0.036 | [5] -0.048 | [6] -0.009

UBE4B isoform 4 (UniProt O95155)
inactive: [1] 0.005 | [2] -0.055 | [3] -0.113 | [4] -0.056 | entinostat 0.019 | vorinostat 0.023 | citarinostat 0.02 | silmitasertib 0.042 | [5] -0.082 | [6] -0.014

TNFRSF8 (UniProt P28908)
inactive: [1] -0.12 | [2] 0.128 | [3] 0.106 | [4] 0.025 | entinostat -0.066 | vorinostat -0.078 | citarinostat -0.003 | silmitasertib -0.052 | [5] -0.053 | [6] -0.025

WRB (UniProt O00258)
UniProt O00258, sequence (O00258 whole entry, looked up): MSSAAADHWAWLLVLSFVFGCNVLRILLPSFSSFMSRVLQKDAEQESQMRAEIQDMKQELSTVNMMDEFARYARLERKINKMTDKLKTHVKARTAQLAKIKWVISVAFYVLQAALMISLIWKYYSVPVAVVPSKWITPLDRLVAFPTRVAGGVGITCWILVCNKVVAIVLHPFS
inactive: [1] 0.003 | [2] 0.019 | [3] -0.018 | [4] 0.006 | entinostat -0.011 | vorinostat -0.035 | citarinostat 0.034 | silmitasertib 0.028 | [5] 0.062 | [6] -0.042

TMTC3 (UniProt Q6ZXV5)
inactive: [1] -0.028 | [2] -0.113 | [3] -0.135 | [4] -0.097 | entinostat -0.046 | vorinostat 0.025 | citarinostat 0.005 | silmitasertib 0.025 | [5] -0.037 | [6] -0.089

TUBA4A (UniProt P68366)
UniProt P68366, sequence (P68366 whole entry, looked up): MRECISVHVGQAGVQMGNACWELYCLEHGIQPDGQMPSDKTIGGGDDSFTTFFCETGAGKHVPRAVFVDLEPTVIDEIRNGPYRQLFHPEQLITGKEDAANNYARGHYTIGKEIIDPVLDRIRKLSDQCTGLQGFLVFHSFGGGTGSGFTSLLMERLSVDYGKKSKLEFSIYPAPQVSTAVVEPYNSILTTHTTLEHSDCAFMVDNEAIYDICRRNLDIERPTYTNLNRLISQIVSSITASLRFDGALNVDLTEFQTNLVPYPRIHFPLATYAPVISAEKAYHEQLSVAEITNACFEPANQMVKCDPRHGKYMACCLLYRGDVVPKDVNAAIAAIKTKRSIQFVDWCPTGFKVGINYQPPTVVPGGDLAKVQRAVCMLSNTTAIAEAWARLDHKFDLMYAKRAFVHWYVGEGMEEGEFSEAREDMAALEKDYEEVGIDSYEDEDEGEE
inactive: [1] 0.004 | [2] -0.02 | [3] -0.063 | [4] 0.028 | entinostat -0.024 | vorinostat 0.062 | citarinostat 0.031 | silmitasertib -0.065 | [5] -0.059 | [6] 0.009

USP25 isoform 3 (UniProt Q9UHP3)
UniProt Q9UHP3, sequence (Q9UHP3 whole entry, looked up): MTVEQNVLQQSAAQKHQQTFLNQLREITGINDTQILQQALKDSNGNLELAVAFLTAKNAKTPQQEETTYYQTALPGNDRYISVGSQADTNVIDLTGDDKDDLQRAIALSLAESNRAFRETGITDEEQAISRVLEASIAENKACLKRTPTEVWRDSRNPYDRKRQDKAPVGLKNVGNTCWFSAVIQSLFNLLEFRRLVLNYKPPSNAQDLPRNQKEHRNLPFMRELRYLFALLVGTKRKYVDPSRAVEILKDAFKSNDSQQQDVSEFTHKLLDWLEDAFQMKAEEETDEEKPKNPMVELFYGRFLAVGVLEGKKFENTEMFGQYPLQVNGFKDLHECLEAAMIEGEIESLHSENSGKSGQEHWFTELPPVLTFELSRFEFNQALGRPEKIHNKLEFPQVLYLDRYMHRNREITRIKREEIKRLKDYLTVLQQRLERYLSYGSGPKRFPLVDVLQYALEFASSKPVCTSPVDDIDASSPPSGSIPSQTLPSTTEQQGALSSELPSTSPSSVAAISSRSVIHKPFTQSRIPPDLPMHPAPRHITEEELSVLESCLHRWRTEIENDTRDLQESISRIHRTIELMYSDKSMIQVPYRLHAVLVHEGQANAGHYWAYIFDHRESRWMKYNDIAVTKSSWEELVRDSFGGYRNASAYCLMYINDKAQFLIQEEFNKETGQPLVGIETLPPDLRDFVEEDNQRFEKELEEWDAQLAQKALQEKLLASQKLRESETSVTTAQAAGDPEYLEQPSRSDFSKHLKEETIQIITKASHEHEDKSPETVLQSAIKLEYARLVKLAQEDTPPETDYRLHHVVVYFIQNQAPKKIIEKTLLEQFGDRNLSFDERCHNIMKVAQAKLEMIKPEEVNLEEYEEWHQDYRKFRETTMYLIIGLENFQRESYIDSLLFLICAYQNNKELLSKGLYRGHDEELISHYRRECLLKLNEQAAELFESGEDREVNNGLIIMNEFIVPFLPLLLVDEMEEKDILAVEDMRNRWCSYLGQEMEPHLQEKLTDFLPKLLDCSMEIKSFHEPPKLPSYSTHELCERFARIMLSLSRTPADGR
inactive: [1] -0.038 | [2] -0.027 | [3] -0.071 | [4] -0.067 | entinostat 0.001 | vorinostat -0.019 | citarinostat -0.021 | silmitasertib 0.051 | [5] -0.03 | [6] 0.011

WARS2 (UniProt Q9UGM6)
UniProt Q9UGM6, sequence (Q9UGM6 whole entry, looked up): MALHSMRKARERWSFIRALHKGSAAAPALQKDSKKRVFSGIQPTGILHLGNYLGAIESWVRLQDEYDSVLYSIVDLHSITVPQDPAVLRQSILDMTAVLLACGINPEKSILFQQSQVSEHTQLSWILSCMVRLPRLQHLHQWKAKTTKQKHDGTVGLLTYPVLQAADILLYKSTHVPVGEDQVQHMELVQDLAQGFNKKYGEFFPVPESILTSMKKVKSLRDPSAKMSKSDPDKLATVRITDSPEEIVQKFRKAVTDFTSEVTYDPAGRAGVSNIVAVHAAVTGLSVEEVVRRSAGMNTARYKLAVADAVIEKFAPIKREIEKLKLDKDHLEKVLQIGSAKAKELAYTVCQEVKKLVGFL
inactive: [1] -0.082 | [2] -0.019 | [3] -0.101 | [4] -0.08 | entinostat 0.076 | vorinostat 0.037 | citarinostat 0.095 | silmitasertib 0.07 | [5] 0.01 | [6] -0.023

TMEM161B (UniProt Q8NDZ6)
inactive: [1] -0.056 | [2] 0.029 | [3] -0.017 | [4] -0.073 | entinostat 0.041 | vorinostat 0.097 | citarinostat 0.036 | silmitasertib -0.011 | [5] 0.003 | [6] -0.03

UPF3B (UniProt Q9BZI7)
inactive: [1] 0.092 | [2] 0.11 | [3] 0.315 | [4] 0.096 | entinostat -0.079 | vorinostat 0 | citarinostat -0.125 | silmitasertib 0.149 | [5] 0.245 | [6] -0.278

USP3 (UniProt Q9Y6I4)
inactive: [1] 0.039 | [2] 0.016 | [3] -0.218 | [4] -0.115 | entinostat -0.037 | vorinostat 0.092 | citarinostat 0.102 | silmitasertib 0.019 | [5] -0.066 | [6] -0.014

TTC38 (UniProt Q5R3I4)
active: vorinostat 0.459
inactive: [1] 0.038 | [2] 0.113 | [3] -0.263 | [4] -0.09 | entinostat 0.111 | citarinostat -0.243 | silmitasertib -0.156 | [5] 0.042 | [6] 0.313

U2AF1 isoform 2 (UniProt Q01081)
inactive: [1] -0.174 | [2] -0.017 | [3] 0.058 | [4] -0.096 | entinostat -0.013 | vorinostat -0.021 | citarinostat 0.039 | silmitasertib -0.034 | [5] -0.039 | [6] -0.093

UHRF1BP1 (UniProt Q6BDS2)
inactive: [1] -0.019 | [2] 0.074 | [3] 0.019 | [4] 0.029 | entinostat -0.058 | vorinostat 0.004 | citarinostat -0.012 | silmitasertib -0.043 | [5] -0.032 | [6] 0.007

TTI1 (UniProt O43156)
UniProt O43156, sequence (O43156 whole entry, looked up): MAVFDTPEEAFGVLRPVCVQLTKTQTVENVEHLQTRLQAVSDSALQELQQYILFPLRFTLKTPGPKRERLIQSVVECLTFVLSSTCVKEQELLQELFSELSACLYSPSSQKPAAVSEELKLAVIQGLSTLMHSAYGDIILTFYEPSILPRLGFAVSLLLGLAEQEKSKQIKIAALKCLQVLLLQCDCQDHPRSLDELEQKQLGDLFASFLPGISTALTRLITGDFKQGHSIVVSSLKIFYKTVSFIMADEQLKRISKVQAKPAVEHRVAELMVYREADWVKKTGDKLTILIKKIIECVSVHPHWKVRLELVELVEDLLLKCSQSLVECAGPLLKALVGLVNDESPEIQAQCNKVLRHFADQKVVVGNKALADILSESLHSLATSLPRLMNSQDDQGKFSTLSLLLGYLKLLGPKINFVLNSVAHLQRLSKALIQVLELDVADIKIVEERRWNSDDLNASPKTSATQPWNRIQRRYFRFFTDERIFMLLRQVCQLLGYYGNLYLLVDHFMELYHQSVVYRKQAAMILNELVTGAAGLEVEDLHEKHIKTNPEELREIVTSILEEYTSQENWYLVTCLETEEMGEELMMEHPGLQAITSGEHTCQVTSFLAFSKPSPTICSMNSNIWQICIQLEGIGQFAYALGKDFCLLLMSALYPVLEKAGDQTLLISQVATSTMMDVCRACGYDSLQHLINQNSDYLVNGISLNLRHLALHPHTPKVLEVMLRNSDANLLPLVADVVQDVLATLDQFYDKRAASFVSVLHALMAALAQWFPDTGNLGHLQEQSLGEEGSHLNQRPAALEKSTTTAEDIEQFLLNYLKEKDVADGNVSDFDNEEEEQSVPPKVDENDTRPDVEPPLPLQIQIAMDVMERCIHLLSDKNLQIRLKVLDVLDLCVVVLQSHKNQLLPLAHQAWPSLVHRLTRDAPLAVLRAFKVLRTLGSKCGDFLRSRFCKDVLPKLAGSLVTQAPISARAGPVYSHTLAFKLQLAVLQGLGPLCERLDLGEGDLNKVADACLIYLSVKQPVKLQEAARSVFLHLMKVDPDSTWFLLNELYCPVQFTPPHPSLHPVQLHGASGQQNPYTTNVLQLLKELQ
inactive: [1] -0.079 | [2] -0.093 | [3] -0.181 | [4] -0.022 | entinostat 0 | vorinostat 0.142 | citarinostat 0.028 | silmitasertib 0.062 | [5] 0.057 | [6] -0.099

WDR43 (UniProt Q15061)
inactive: [1] 0.023 | [2] 0.03 | [3] 0.068 | [4] -0.023 | entinostat -0.029 | vorinostat -0.078 | citarinostat 0.007 | silmitasertib 0.051 | [5] -0.007 | [6] -0.027

VPS39 (UniProt Q96JC1)
inactive: [1] 0.026 | [2] -0.119 | [3] -0.195 | [4] -0.039 | entinostat 0.05 | vorinostat 0.101 | citarinostat 0.01 | silmitasertib -0.004 | [5] 0.055 | [6] -0.042

VPS11 (UniProt Q9H270)
inactive: [1] -0.012 | [2] -0.053 | [3] -0.159 | [4] -0.028 | entinostat 0.015 | vorinostat 0.145 | citarinostat 0.065 | silmitasertib 0.025 | [5] 0.024 | [6] 0.084
